# According to article PMC7862700, “An all-to-all approach to the identification of sequence-specific readers for epigenetic DNA modifications on cytosine”:
# Assays:
# Experiment in all cases: DAPPL (digital affinity profiling via proximity ligation, sequencing); 10 mM Tris-HCl pH 7.5, 50 mM NaCl, 1 mM DTT, 4% glycerol, room temperature, 30 min; GST-TFs on glutathione beads, 16-mer random dsDNA library, 0.1% formaldehyde crosslink after washing; high values mean tight binding
# FEV = molecular target: T1, FEV (Homo sapiens, UniProt Q99581 1-238); details: protein: recombinant; tags: N-terminal GST; dsDNA, one strand shown
# T1 sequence: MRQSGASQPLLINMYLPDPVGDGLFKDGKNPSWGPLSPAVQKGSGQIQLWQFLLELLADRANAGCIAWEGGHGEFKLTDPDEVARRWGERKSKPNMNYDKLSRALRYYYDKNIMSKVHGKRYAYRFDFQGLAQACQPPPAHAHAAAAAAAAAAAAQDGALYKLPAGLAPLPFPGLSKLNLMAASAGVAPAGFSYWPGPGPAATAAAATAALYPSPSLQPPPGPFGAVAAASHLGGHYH
# Method in brief: (§1)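 Binding signal is each hexamer's read frequency for a factor divided by its frequency in the tag-only sample. The factors were GST-fused human transcription factors from yeast, captured on glutathione beads, DNA-barcoded and pooled with that sample. Pools were incubated with 200 nmole of a random double-stranded 16-mer DNA library in Tris/NaCl/DTT/glycerol buffer at room temperature for 30 min, then washed, crosslinked with 0.1% formaldehyde, proximity-ligated with BsaI/T4 ligase (1 h, 37 °C), PCR-amplified and sequenced on an Illumina NextSeq500.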
# ETV5 = ETV5 (Homo sapiens, UniProt P41161 1-510); details: protein: recombinant; tags: N-terminal GST; dsDNA, one strand shown
# Method in brief: as §1
# HSF1 = HSF1 (Homo sapiens, UniProt Q00613 1-529); details: protein: recombinant; tags: N-terminal GST; chain copies: 3; dsDNA, one strand shown
# Method in brief: as §1
# SPIC = molecular target: T2, SPIC (Homo sapiens, UniProt Q8N5J4 1-248); details: protein: recombinant; tags: N-terminal GST; dsDNA, one strand shown
# T2 sequence: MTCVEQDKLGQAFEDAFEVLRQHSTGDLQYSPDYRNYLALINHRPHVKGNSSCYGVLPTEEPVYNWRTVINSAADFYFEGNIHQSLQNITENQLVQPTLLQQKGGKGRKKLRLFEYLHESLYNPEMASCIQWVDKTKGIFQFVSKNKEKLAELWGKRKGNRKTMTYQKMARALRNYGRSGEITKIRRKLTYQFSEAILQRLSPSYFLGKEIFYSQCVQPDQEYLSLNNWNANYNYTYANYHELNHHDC
# Method in brief: as §1
# ELF4 = ELF4 (Homo sapiens, UniProt Q99607 1-663); details: protein: recombinant; tags: N-terminal GST; dsDNA, one strand shown
# Method in brief: as §1
# ELK4 = molecular target: T3, ELK4 (Homo sapiens, UniProt P28324-2 1-405); details: protein: recombinant; tags: N-terminal GST; dsDNA, one strand shown
# T3 sequence: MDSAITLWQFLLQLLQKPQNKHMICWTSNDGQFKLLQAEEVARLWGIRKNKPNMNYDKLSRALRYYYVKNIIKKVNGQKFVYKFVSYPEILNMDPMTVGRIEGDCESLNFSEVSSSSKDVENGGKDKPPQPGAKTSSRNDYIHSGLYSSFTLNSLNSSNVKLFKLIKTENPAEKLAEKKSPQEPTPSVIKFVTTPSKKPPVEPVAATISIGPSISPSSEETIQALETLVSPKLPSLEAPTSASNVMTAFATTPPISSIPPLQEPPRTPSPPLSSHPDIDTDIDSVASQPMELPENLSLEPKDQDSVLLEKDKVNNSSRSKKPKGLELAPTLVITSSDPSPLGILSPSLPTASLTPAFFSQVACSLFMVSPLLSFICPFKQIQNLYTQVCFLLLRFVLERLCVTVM
# Method in brief: as §1
# ETV2 = molecular target: T4, ETV2 (Homo sapiens, UniProt O00321 1-342); details: protein: recombinant; tags: N-terminal GST; dsDNA, one strand shown
# T4 sequence: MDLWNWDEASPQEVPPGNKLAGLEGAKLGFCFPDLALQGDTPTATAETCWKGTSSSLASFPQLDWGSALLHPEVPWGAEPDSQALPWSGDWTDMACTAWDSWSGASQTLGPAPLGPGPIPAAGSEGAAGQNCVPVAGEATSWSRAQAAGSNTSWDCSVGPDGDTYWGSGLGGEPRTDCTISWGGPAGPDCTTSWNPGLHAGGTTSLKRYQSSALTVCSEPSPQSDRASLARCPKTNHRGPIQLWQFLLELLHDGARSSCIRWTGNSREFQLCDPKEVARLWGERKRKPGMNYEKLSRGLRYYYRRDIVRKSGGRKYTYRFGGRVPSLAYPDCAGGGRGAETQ
# Method in brief: as §1
# ELF3 = molecular target: T5, ELF3 (Homo sapiens, UniProt P78545 1-371); details: protein: recombinant; tags: N-terminal GST; dsDNA, one strand shown
# T5 sequence: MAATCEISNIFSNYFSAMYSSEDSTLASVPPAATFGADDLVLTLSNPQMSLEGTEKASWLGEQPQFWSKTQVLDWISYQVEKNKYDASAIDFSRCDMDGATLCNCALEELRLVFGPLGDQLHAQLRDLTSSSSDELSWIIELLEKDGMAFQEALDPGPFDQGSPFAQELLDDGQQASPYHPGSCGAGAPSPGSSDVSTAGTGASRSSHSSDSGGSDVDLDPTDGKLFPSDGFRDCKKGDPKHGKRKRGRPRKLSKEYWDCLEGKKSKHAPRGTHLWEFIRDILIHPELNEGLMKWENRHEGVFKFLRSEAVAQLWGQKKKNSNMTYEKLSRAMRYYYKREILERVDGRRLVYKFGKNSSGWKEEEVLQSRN
# Method in brief: as §1
# CRX = CRX (Homo sapiens, UniProt O43186 1-299); details: protein: recombinant; tags: N-terminal GST; dsDNA, one strand shown
# Method in brief: as §1
# ETV1 = ETV1 (Homo sapiens, UniProt P50549 1-477); details: protein: recombinant; tags: N-terminal GST; dsDNA, one strand shown
# Method in brief: as §1
# ERF = molecular target: T6, ERF (Homo sapiens, UniProt P50548 1-548); details: protein: recombinant; tags: N-terminal GST; dsDNA, one strand shown
# T6 sequence: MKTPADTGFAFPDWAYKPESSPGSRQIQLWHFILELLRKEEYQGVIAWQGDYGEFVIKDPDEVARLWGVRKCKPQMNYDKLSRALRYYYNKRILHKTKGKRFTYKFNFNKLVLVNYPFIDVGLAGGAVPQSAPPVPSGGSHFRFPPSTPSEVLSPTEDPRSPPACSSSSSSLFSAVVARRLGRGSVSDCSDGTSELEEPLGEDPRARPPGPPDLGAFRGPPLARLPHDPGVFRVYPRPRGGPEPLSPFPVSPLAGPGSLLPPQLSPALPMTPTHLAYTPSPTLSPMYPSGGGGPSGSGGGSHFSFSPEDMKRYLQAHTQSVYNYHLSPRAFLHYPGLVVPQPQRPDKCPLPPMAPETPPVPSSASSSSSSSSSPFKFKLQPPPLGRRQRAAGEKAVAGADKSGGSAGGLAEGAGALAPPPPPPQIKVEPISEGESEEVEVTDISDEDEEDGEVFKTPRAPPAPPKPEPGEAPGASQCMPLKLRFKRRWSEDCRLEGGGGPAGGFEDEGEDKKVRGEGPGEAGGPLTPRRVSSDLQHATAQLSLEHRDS
# Method in brief: as §1
# ETV3L = molecular target: T7, ETV3L (Homo sapiens, UniProt Q6ZN32 1-361); details: protein: recombinant; tags: N-terminal GST; dsDNA, one strand shown
# T7 sequence: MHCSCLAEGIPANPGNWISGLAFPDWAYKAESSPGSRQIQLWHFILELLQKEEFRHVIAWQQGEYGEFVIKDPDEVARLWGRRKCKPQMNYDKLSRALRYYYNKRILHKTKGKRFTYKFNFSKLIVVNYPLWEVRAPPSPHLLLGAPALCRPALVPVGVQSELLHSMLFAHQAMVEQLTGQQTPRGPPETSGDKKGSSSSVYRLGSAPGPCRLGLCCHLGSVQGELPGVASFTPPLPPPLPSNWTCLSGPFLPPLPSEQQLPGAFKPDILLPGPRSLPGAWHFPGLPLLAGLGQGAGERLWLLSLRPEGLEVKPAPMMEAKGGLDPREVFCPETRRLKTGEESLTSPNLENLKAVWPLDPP
# Method in brief: as §1
# ETS2 = molecular target: T8, ETS2 (Homo sapiens, UniProt P15036 1-469); details: protein: recombinant; tags: N-terminal GST; dsDNA, one strand shown
# T8 sequence: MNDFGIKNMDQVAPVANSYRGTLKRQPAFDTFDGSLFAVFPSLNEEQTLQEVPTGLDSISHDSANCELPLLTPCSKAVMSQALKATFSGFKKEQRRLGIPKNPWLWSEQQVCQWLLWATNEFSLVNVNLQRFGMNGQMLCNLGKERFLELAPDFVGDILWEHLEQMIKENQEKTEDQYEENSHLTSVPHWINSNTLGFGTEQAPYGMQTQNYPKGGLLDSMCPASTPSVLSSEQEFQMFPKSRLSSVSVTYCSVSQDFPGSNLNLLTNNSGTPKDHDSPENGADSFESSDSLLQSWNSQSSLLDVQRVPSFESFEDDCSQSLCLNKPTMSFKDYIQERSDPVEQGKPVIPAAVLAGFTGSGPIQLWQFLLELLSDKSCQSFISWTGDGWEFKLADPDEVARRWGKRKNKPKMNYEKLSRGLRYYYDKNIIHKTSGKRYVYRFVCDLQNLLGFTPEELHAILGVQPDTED
# Method in brief: as §1
# SPDEF = molecular target: T9, SPDEF (Homo sapiens, UniProt O95238 1-335); details: protein: recombinant; tags: N-terminal GST; dsDNA, one strand shown
# T9 sequence: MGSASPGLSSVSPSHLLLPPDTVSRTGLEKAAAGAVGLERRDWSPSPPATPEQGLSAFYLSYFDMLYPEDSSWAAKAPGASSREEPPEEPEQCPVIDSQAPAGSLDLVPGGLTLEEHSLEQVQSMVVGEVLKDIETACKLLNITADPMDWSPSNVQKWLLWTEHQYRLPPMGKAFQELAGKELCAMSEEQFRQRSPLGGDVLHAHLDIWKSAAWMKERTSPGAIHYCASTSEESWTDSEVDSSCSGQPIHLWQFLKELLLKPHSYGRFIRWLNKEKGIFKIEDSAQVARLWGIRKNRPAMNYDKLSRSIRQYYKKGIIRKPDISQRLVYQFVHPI
# Method in brief: as §1
# ETV7 = molecular target: T10, ETV7 (Homo sapiens, UniProt Q9Y603 1-341); details: protein: recombinant; tags: N-terminal GST; dsDNA, one strand shown
# T10 sequence: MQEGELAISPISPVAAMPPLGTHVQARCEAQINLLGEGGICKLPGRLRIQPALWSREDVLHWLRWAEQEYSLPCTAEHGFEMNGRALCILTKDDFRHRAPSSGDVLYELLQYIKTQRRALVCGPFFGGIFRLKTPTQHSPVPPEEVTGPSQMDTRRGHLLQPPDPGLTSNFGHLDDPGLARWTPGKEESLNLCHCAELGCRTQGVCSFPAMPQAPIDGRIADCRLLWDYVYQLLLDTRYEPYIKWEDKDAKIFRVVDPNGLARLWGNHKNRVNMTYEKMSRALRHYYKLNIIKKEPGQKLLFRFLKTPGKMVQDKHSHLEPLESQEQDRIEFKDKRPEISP
# Method in brief: as §1
# ELF5 = molecular target: T11, ELF5 (Homo sapiens, UniProt Q9UKW6-2 1-255); details: protein: recombinant; tags: N-terminal GST; dsDNA, one strand shown
# T11 sequence: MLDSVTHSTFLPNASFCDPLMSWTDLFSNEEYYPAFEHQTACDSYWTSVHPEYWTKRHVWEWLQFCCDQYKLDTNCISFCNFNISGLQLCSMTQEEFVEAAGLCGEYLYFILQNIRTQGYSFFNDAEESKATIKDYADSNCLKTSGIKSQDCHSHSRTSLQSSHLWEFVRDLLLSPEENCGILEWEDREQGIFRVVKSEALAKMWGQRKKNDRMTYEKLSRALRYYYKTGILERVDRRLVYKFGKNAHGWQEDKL
# Method in brief: as §1
# ETV3 = molecular target: T12, ETV3 (Homo sapiens, UniProt P41162-2 1-143); details: protein: recombinant; tags: N-terminal GST; dsDNA, one strand shown
# T12 sequence: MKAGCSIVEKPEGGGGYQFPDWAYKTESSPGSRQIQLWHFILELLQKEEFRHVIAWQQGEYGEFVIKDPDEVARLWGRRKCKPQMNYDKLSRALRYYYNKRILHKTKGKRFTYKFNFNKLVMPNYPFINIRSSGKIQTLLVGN
# Method in brief: as §1
# ETV6 = ETV6 (Homo sapiens, UniProt P41212 1-452); details: protein: recombinant; tags: N-terminal GST; dsDNA, one strand shown
# Method in brief: as §1
# Sequence of ETV1 (P50549 whole entry): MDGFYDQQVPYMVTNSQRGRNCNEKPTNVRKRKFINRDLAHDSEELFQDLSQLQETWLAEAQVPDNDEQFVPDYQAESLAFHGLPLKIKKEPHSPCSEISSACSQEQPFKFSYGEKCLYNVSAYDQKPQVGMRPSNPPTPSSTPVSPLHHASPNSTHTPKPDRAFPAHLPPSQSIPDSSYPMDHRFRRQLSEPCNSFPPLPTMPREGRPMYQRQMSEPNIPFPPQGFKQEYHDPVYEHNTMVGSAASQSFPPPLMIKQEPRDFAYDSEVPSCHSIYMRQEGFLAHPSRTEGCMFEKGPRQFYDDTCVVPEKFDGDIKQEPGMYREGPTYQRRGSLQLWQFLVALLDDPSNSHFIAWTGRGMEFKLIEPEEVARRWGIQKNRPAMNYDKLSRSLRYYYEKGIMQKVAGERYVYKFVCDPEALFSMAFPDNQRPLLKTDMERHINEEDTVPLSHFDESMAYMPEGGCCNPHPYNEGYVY
# Sequence of CRX (O43186 whole entry): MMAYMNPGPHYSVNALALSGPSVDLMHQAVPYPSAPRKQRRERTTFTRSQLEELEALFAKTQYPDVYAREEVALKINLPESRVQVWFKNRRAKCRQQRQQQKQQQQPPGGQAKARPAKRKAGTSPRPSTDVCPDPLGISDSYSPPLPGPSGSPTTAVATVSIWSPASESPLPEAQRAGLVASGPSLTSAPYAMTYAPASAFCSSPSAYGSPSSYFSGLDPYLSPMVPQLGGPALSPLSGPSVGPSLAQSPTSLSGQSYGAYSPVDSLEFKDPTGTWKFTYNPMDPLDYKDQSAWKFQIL
# Sequence of ETV5 (P41161 whole entry): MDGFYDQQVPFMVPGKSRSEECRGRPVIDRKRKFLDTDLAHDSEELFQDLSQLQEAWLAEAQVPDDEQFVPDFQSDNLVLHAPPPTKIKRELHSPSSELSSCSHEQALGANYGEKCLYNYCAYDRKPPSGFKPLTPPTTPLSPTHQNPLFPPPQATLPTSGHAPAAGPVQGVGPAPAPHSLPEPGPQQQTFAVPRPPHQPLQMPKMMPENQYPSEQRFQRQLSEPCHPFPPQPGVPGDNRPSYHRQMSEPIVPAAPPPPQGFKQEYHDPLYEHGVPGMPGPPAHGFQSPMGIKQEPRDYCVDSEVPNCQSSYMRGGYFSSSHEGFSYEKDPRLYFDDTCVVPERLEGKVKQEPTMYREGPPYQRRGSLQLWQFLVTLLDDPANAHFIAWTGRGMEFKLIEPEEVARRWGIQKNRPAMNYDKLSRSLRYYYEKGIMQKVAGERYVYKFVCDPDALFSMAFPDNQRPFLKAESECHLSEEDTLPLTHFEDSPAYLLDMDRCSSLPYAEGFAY
# Sequence of ELF4 (Q99607 whole entry): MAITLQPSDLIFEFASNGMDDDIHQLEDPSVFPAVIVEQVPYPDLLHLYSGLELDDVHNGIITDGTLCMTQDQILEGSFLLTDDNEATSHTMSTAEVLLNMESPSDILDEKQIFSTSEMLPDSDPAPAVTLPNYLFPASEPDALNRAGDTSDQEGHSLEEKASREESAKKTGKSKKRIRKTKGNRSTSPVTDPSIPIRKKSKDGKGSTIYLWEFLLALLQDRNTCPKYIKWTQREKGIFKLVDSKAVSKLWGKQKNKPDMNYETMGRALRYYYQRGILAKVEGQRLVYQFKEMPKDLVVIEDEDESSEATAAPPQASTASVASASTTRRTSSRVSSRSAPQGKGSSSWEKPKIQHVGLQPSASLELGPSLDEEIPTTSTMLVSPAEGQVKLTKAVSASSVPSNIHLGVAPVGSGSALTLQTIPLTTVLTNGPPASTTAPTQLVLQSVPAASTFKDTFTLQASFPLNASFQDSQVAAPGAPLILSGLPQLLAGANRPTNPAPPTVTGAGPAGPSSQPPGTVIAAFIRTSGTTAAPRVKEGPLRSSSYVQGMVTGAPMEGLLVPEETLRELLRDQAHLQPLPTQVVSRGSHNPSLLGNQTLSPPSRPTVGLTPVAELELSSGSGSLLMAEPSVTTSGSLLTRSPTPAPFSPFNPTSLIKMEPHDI
# Sequence of ETV6 (P41212 whole entry): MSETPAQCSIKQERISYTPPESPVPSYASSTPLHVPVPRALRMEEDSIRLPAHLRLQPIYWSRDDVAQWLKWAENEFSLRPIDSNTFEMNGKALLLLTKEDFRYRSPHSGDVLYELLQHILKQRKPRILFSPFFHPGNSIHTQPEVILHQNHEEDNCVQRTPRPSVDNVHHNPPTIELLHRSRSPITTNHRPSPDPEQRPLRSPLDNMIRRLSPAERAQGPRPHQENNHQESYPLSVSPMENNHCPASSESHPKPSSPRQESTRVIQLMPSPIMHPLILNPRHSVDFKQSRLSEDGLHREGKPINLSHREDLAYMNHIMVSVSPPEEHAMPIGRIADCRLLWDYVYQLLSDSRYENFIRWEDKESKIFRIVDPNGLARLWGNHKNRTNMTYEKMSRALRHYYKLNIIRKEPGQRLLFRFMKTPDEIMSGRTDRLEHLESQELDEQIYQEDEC
# Sequence of HSF1 (Q00613 whole entry): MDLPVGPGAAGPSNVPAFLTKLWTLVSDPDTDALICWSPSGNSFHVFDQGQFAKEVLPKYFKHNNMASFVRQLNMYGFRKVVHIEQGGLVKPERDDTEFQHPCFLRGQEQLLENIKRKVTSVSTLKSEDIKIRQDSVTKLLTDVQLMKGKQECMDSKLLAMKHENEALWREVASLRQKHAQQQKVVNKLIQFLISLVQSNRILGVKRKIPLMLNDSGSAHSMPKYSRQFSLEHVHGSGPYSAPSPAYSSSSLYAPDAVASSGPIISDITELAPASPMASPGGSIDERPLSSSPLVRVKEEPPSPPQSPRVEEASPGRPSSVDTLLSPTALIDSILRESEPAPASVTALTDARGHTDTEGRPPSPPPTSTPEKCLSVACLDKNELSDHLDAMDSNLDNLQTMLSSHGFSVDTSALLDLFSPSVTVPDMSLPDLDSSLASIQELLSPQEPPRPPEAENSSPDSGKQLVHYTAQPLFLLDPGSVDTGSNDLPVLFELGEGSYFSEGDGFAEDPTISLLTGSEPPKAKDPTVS
sequence,measurement,setting,value
TTGCTA,binding signal,FEV,"1.24 fold enrichment (6-mer frequency, TF over GST control)"
same,binding signal,ETV5,"1.3 fold enrichment (6-mer frequency, TF over GST control)"
same,binding signal,HSF1,"1.48 fold enrichment (6-mer frequency, TF over GST control)"
same,binding signal,SPIC,"1.4 fold enrichment (6-mer frequency, TF over GST control)"
same,binding signal,ELF4,"1.29 fold enrichment (6-mer frequency, TF over GST control)"
same,binding signal,ELK4,"1.46 fold enrichment (6-mer frequency, TF over GST control)"
same,binding signal,ETV2,"1.35 fold enrichment (6-mer frequency, TF over GST control)"
same,binding signal,ELF3,"1.31 fold enrichment (6-mer frequency, TF over GST control)"
same,binding signal,CRX,"1.5 fold enrichment (6-mer frequency, TF over GST control)"
same,binding signal,ETV1,"1.37 fold enrichment (6-mer frequency, TF over GST control)"
same,binding signal,ERF,"1.37 fold enrichment (6-mer frequency, TF over GST control)"
same,binding signal,ETV3L,"1.35 fold enrichment (6-mer frequency, TF over GST control)"
same,binding signal,ETS2,"1.33 fold enrichment (6-mer frequency, TF over GST control)"
same,binding signal,SPDEF,"1.31 fold enrichment (6-mer frequency, TF over GST control)"
same,binding signal,ETV7,"1.37 fold enrichment (6-mer frequency, TF over GST control)"
same,binding signal,ELF5,"1.21 fold enrichment (6-mer frequency, TF over GST control)"
same,binding signal,ETV3,"1.28 fold enrichment (6-mer frequency, TF over GST control)"
same,binding signal,ETV6,"1.23 fold enrichment (6-mer frequency, TF over GST control)"
